Source: PubChem BioAssay (several laboratories)
Beta apoptosis = beta cell apoptosis inhibition. 0.8% of 300,000 active. INS-1E cytokine-induced death, ATP luminescence, 48 h; percent of positive-control rescue, neutral wells zero. protection from apoptosis, % (concentration not given with the values). AID 435005;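 active = Every replicate reaches about 75%, or at least half do and their mean reaches it too, limit read from the data; inconclusive = At least half of replicates reach the limit but their mean does not; inactive = Under half of replicates reach the limit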;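 also: 0% = cytokine-treated negative control wells and 100% = positive control rescue; higher means more ATP so stronger rescue from cytokine killing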
PP5 primary = PP5 (human) phosphatase inhibition | purified PP5c, OMFP substrate fluorescence | inhibition, % at 6.7 µM | 0.18% of 320,000 active;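 active = inhibition above the campaign's mean inhibition across all tested compounds plus 3 SD, cut at about 9.5% in these data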;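 also: 0% = DMSO only and 100% = 100 µM cantharidin control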
PP1 inh = counter-screen for PP5 inhibitors: inhibitors of human PP1-alpha; 0.9% of 320,000 active; inhibition, % at 6.7 µM; purified PP1alpha, OMFP fluorescence; P62136;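 active = inhibition above the mean inhibition of all tested compounds plus 3 SD, computed separately for each screening campaign, cut at about 15% in these data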
Target sequence (P62136 whole entry, looked up): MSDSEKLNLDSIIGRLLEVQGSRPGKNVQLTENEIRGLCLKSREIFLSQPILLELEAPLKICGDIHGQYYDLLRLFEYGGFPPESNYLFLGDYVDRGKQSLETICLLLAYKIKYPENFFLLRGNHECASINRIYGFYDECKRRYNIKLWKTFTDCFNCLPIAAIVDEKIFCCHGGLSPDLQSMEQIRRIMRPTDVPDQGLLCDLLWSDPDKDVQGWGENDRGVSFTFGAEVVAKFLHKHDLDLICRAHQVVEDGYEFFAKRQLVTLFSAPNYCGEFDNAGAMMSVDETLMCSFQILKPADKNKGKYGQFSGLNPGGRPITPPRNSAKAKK
SKKanGAS inh = SKKanGAS growth inhibition. S. pyogenes SKKanGAS, kanamycin growth, BacTiter-Glo, 6 h. inhibition, % at 7.5 µM. 1.3% of 300,000 active;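 active = mean replicate score, as percent of positive control median, at least 50; inconclusive = mean below 50 but one replicate at or above 50; inactive = mean and every replicate below 50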;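 also: strain carries kanamycin resistance gene driven by streptokinase promoter and grows in 40 µg/ml kanamycin; loss of luminescence reflects streptokinase promoter inhibition or plain growth inhibition; 0% = median of DMSO wells and 100% = positive control at its reference dose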
CSC inhib = blocks cancer stem cells; cancer stem cell-like cells viability, luminescence; inhibition, % at 7.5 µM; 1.1% of 300,000 active; AID 2717; in the data active = inhibition above about 75%; inconclusive = no clear call, values can overlap the other calls; tested in HMLE shEcad cells
* hit, by the source's call; ? = inconclusive; · = no result shown. Most compounds without a hit are left out; they make up all but 3.1% or so of the library.

SMILES	Beta apoptosis	PP5 primary	PP1 inh	SKKanGAS inh	CSC inhib
COc1cccc(-c2cc(C(F)(F)F)nc(N3CCC(C)CC3)n2)c1	2	-1	3	68*	46
Cc1ccc(-c2c[n+]3c(n2-c2ccccc2)SCC3)cc1	106*	3	0	7	6
O=c1cc(CSc2ccc(Cl)cc2)nc(-c2ccccc2)[nH]1	2	1	4	4	-14
Cc1onc(-c2ccccc2Cl)c1C(=O)N1CCN(S(=O)(=O)c2ccc(F)c(F)c2)CC1	6	2	-1	5	3
CCN(CC)S(=O)(=O)c1ccc(N/N=C(\C)c2ccc(OC)cc2O)nc1	97*	3	3	82*	48
O=c1[nH]cnc2sc3c(c12)CCC3	-1	-3	-2	-7	3
Cc1cccc(C)c1NC(=O)[C@@]1(CC(=O)O)CC(/C=C/c2ccccc2)=NO1	1	·	·	1	8
CCN1CCN(CCCNC(=O)c2ccc(/C=C3/Sc4ccccc4N(Cc4ccccc4F)C3=O)cc2)CC1	4	2	-1	8	104*
CCOC(=O)COc1ccccc1/C=C\[N+](=O)[O-]	106*	-1	0	5	-4
CC/C(=C/c1ccccc1)c1cccc2[nH]c3c(OC)cccc3c12	45	2	0	99*	131*
Cc1onc(-c2ccccc2)c1C(=O)NNC(=S)NC(=O)c1ccc2c(c1)OCO2	12	1	11	98*	24
COCCn1c(=NC(=O)c2cc(-c3cccs3)nc3ccccc23)sc2cc(S(N)(=O)=O)ccc21	12	2	14	37	71
CCCC[n+]1ccn(-c2nc3ccccc3nc2[N-]S(=O)(=O)c2ccc(Br)cc2)c1	-1	1	0	5	4
Cc1cccc(C)c1OCC(=O)N=Nc1c(O)[nH]c2ccc(Br)cc12	0	1	12	17	20
O=C1C=CC(=O)N1c1ccc(OC(F)F)cc1	28	-1	-1	·	103*
Cc1ccc(/C(N)=N/OC(=O)c2cccc(Cn3cc(C(F)(F)F)ccc3=O)c2)cc1	99*	2	-2	-9	7
CC1(O)CC(c2ccc(Cl)cc2)=NN1C(=O)c1ccc([N+](=O)[O-])cc1 (stereo not given)	48	2	0	-11	86*
COc1ccc(-c2csc(NC(=O)C3CCN(c4ncnc5sc(C)c(C)c45)CC3)n2)cc1OC	112*	2	-1	14	27
NC(=O)c1ccccc1OCC(=O)Nc1ccc(Cl)c(Cl)c1	1	3	-3	6	-2
O=C(N/N=C/c1cn(-c2cccs2)nc1-c1ccccc1)c1ccccc1O	7	2	4	37	23
Cc1ccc(OCC(=O)NNC(=S)NC(=O)c2cccs2)c(C)c1	6	·	·	87*	?
COc1ccc(-n2c(=S)[nH]c3cc(C(=O)Nc4ccccc4OC)ccc3c2=O)cc1	77*	3	-2	0	-12
O=C(CCC(=O)Nc1ccc(Cl)cc1Cl)N/N=C/c1ccc([N+](=O)[O-])o1	107*	1	-1	17	-9
O=C(/C=C/c1ccc([N+](=O)[O-])cc1)NCc1cccnc1	95*	-1	-3	-4	-14
CN(C)S(=O)(=O)c1cc(NC2CC(=O)N(c3ccc(F)cc3)C2=O)ccc1Cl (stereo not given)	-14	0	-4	0	-16
SMILES	Beta apoptosis	PP5 primary	PP1 inh	SKKanGAS inh	CSC inhib
O=C(NNC(=S)NC(=O)c1ccco1)c1ccc(F)cc1	17	1	-3	83*	20
O=C(NC(=S)N1CCCCC1c1cccnc1)c1ccc(Br)cc1 (stereo not given)	-3	0	0	8	1
CN1CCc2c(n(CC(O)CNCc3ccccc3)c3ccccc23)C1=O (stereo not given)	3	1	-2	-12	6
Cc1cccc(CSc2nc3c(c(-c4cccs4)c2C#N)CN(C)CC3)c1	·	0	8	-4	-2
Cc1c(C)c2cccnc2c2ncccc12	100*	5	16*	·	·
COc1ccc(CCNS(=O)(=O)c2ccc(Br)cc2)cc1OC	-9	4	-1	-2	-5
O=C(NN=C(Cc1ccccc1)Cc1ccccc1)C1CC1	-1	0	-3	4	-11
CCn1c(O)c(/C=N/N=C/c2ccccc2)c2ccc(C3=NNC(=O)CC3)cc21	6	1	-1	52*	·
CCCC1=C(C(=O)OCC)C(c2ccc(OC)c(CSc3ccccn3)c2)C(C#N)=C(N)O1 (stereo not given)	·	3	2	-1	·
O=C(Nc1cc(Sc2ccccn2)cc([N+](=O)[O-])c1)c1cccc(F)c1	84*	4	4	5	40
C[C@@H](O)[C@H]1C(=O)N2C(C(=O)O)=C(S[C@@H]3CN[C@H](C(=O)N(C)C)C3)[C@H](C)[C@H]12	-4	-1	-2	110*	-9
Nc1nc(-c2cccnc2)nc(N2CCCCC2)n1	·	1	-1	0	-12
CCOc1cc(/C=N/NC(=O)CNc2ccc(C)cc2)ccc1OC(=O)c1ccccc1	-4	2	15*	6	12
O=C(NC1CCCCC1)C(c1cccnc1)N(C(=O)c1csnn1)c1ccccc1F (stereo not given)	-3	2	1	5	-4
O=C(/C=C/c1ccncc1)c1ccc(NC(=O)c2ccccc2F)cc1	-1	3	1	·	80*
Cc1nn2c(NCc3ccccn3)cc(C(C)C)nc2c1-c1ccccc1	61	2	3	101*	51
O=[N+]([O-])c1cc(C(F)(F)F)ccc1NCCNC(=S)Nc1ccc(Cl)cc1	36	7	9	73*	106*
CN(C)c1ccc(C(=O)Nc2nnc(C3=COCCO3)o2)cc1	-8	1	2	3	-5
CC1CC/C(=C\c2ccc3c(c2)OCO3)C(=O)/C1=C/c1ccc2c(c1)OCO2 (stereo not given)	5	1	17*	0	81*
CC(C)(C)c1cc(Cl)c(O)c(NC(=S)NC(=O)c2cccnc2)c1	24	0	-3	82*	26
Cc1ccccc1NC(=S)c1nc2ccccc2[nH]1	32	1	-1	19	26
Cc1cccc2nc(CSc3ccccc3N)cn12	4	4	2	-12	-2
Cc1nnc2ccc(-c3ccc(NS(=O)(=O)c4ccc(Cl)s4)cc3)nn12	-1	1	-2	·	-1
O=c1cc(O)nc(SCc2ccc(Cl)cc2)[nH]1	0	1	8	104*	-6
COc1ccc(C(C)(C)C)cc1NC(=O)COC(=O)C1=NNC(=O)CC1	-2	-1	-5	·	-14
O=C(Nc1cccc(F)c1)C1CCN(C(=O)NCc2ccccc2)CC1	-11	3	-4	12	-7
Cc1cc(N/N=C/c2ccccc2[N+](=O)[O-])nc(-n2nc(C)cc2C)n1	128*	4	12	6	54
